Drawing on PubChem BioAssay AID602346 (Broad Institute, 2012), this text covers inhibition for 84 compounds.

The term inhibition denotes the relative decrease from the control value, in per cent.

The whole screen tested about 340,000 compounds, of which about 1,200 (0.35%) were called active. Only a selection was taken, and actives are over-represented in it overall. A number with no mark means an inactive call. Cut-off read from the data, not from the text of the source: active = inhibition above about 50% (passing the limit was not always enough); inconclusive = no clear call, values can overlap the other calls; inactive = below about 31%.

A short description of this test: blockers of Vif multimerization in cells – imaging, HEK293T, single point, primary screen (AID 602346). Conditions: Vif self-association by quenched fluorescence, 24 h, at 7.49 µM, hits give high values.
Turning to `O=C(NC(c1ccc(-c2ccccc2)cc1)c1cnccn1)C1CCN(CCOc2ccc(Cl)cc2Cl)CC1` (centres undefined), the inhibition was 4.85%.

Turning to `COc1cc(NC(=O)c2ccc(-c3csc(C)n3)cc2)c(OC)cc1Cl`, the inhibition is 64% (active).

With `CCN1C(=O)c2cccc3c(S(=O)(=O)Nc4ccccc4O)ccc1c23`, the inhibition is 112% (active).

For the compound `CC(=O)NC1CCN(CC(=O)Nc2nccs2)CC1`, the inhibition was 4.49%.

As to `Cc1ccc(C(NC(=O)C2CCN(CCOc3ccc(Cl)cc3Cl)CC2)c2ccccn2)cc1` (centres undefined), the inhibition is 4.63%.

Take `Oc1cccc2cc(-c3ccncc3)cnc12`: the inhibition is 11.1%.

`COc1ccc(/C(C)=N/NC(=O)c2ccc3nc[nH]c3c2)cc1`: the inhibition is 1.81%.

Take `CSCCC(c1nnnn1Cc1ccccc1)N1CCN(C/C=C/c2ccccc2)CC1` (centres undefined): the inhibition is -1.75%.

For `COc1cncc(-c2cnc3sc(NCCc4ccccn4)nn23)c1`, the inhibition is -4.71%.

In the case of `COc1ccc(-c2nn(-c3ccccc3)cc2/C=C\C(=O)N2CCOCC2)cc1[N+](=O)[O-]`, the inhibition was 1.35%.

As to `CCC(CO)Oc1cc(NC(=O)c2cccc(F)c2)c2ncn(C(C)C)c2c1` (centres undefined), the inhibition is -4.4%.

On to `COc1cc(NC(=O)c2ccccc2)c(OC)cc1NC(=O)Cc1ccccc1`, for which the inhibition is -4.83%.

For `COc1ccc(CC(NC(C)=O)C(=O)N2CCN(C(=O)Nc3cccc(Cl)c3)CC2)cc1OC` (centres undefined), the inhibition is 50.1% (active).

Turning to `CN(Cc1ccc(C(F)(F)F)cc1)C(=O)[C@H]1O[C@@H](n2cnc3c(N)ncnc32)[C@H](O)[C@@H]1O`, the inhibition was -5.61%.

In the case of `COC(=O)c1ccc(COc2ccc(/C=N/NC(=O)C(=O)Nc3ccc(OC)cc3)cc2OC)o1`, the inhibition was 4.89%.

On to `O=C(c1ccc(N2CCCC2=O)cc1)N1CCN(c2ccc(C(F)(F)F)cc2[N+](=O)[O-])CC1`, for which the inhibition was -4.95%.

Take `CN(C)c1cccc(NC(=O)c2ccc(-c3ccc(F)c(F)c3)c3ccoc23)c1`: the inhibition is 3.47%.

As for `COc1ccc(OC)c(NC(=O)C2(C)CCN2C(=O)Cc2ccccc2)c1` (centres undefined), the inhibition was 2.75%.

In the case of `Cc1ccc(Cn2c(C)c(C(=O)NCc3ccccc3C(F)(F)F)sc2=O)cc1`, the inhibition is 4.56%.

For `Cc1ccccc1Cn1c(C)c(C(=O)NCc2cccc(C(F)(F)F)c2)sc1=O`, the inhibition was -7.14%.

In the case of `CCOC(=O)c1ccccc1NC(=O)COC(=O)C(Cc1c[nH]c2ccccc12)NC(C)=O` (centres undefined), the inhibition is 1.23%.

Consider `CC1CCN(c2ccc3c(c2)S(=O)(=O)c2cc(C(=O)O)ccc2C3=O)CC1`, for which the inhibition was -0.214%.

With `O=C(O)c1ccccc1-c1ccccc1C(=O)Nc1nccs1`, the inhibition is 13.1%.

In the case of `CCCOc1ccccc1C1CC(=O)Nc2cc3c(cc21)OCO3` (centres undefined), the inhibition was -2.32%.

Consider `Cc1ccc(CNC(=O)c2ccc3c(c2)S(=O)(=O)c2ccccc2C3=O)cc1`, for which the inhibition was 5.37%.

For `NC(=S)NN=Cc1ccc(OC(=O)COc2cc(Cl)c(Cl)cc2Cl)cn1`, the inhibition was 4.39%.

On to `Cc1ccc2[nH]c(=O)c(-c3nc4c(C)cccn4c3NCc3ccco3)cc2c1`, for which the inhibition is -12.9%.

As to `CC1(C)CC(=O)C=C(NCCCNC2CCCCC2)C1`, the inhibition is -5.64%.

As for `Cc1ccc(-c2cnc(C(O)c3cc(Cl)cc(Cl)c3)[nH]2)cc1` (centres undefined), the inhibition was -6.84%.

Take `COc1ccc(C(NC(=O)C2CCN(CCCc3ccccc3)CC2)c2cccs2)cc1` (centres undefined): the inhibition is 14.2%.

Regarding `O[C@H]1C[C@H](c2ccc(Cl)cc2)N(Cc2cccs2)C[C@@H]1n1cc(C2CC2)nn1`, the inhibition is -12.7%.

As to `CC(OC(=O)c1ccc(Cl)cc1O)C(=O)NCCC1=CCCCC1` (centres undefined), the inhibition is 11.7%.

For `NC1=CC(=O)C(=O)c2cccnc21`, the inhibition is -1.29%.

For the compound `CCc1nc2ccc(C(=O)NCc3ccc(OC)cc3)cn2c1N(CC)Cc1cccc(Br)c1`, the inhibition is 4.42%.

As for `CCOC(=O)C(=Cc1ccccc1)C(=O)c1ccccc1`, the inhibition was -5.2%.

With `COc1ccc(CN2CCN(Cc3ccc(OC)c(OC)c3OC)CC2)cc1`, the inhibition was -0.337%.

For `CC1(Oc2ccccc2-c2ccno2)CCN(Cc2ccc(-c3ccccc3)o2)C1` (centres undefined), the inhibition was 4.47%.

As to `O=C(CCCN1C(=O)C(c2ccccc2)Oc2cccnc21)Nc1ccccc1Br` (centres undefined), the inhibition was 6.43%.

For `COCC(=O)Nc1c(I)c(C(=O)NCC(O)CO)c(I)c(C(=O)N(C)CC(O)CO)c1I` (centres undefined), the inhibition is -1.59%.

Take `Cc1nc2c(OCc3ccc(Cl)cc3Cl)cccn2c1N(C)CC1CC1`: the inhibition is -14%.

Take `CCOC(=O)C1CCCN(C(=O)c2ccc(C)c(F)c2)CC1` (centres undefined): the inhibition was -7.05%.

Regarding `COc1cccc(NC(=O)CSc2nnc(Cc3ccc(OC)c(OC)c3)o2)c1`, the inhibition is 60.1% (active).

Consider `C[C@H]1CN([C@@H](C)CO)C(=O)c2cc(C3=CCCCC3)cnc2O[C@@H]1CN(C)C(=O)Cc1ccccc1`, for which the inhibition is -21%.

For `Cc1ccccc1OCCOc1ccc([N+](=O)[O-])cc1/C=N/n1cnnc1`, the inhibition was 69.4% (active).

Regarding `COc1cccc(OCCOc2cccc(/C=N/n3cnnc3)c2)c1`, the inhibition is 11.7%.

For `C=C1C(=O)[C@]23C[C@H]1CCC2[C@@]1(C)C(C[C@@H]3O)[C@](C)(C(=O)O)CC[C@@H]1O` (some centres undefined), the inhibition is 12.6%.

For the compound `CCc1nc2c(OCc3ccc(Cl)cc3Cl)cccn2c1N(C)C(=O)C(C)C`, the inhibition is -10.6%.

As to `COC(=O)c1cc(S(=O)(=O)N2CCN(c3cc(C)ccc3C)CC2)c[nH]1`, the inhibition was 51.4% (active).

In the case of `COc1ccc(C(=O)N2CCCCC2c2cc(C(=O)Nc3ccccc3)no2)cc1` (centres undefined), the inhibition is 13.8%.

For the compound `CN(C(=O)CN1CCN(c2cc(-c3ccc(OCc4ccccc4)cc3)ncn2)CC1)c1ccccc1`, the inhibition is -17.3%.

`CC(C)(C)CC(=O)Nc1nc(C(N)Cc2ccc(C(F)(F)F)cc2)cs1` (centres undefined): the inhibition was -2.15%.

Regarding `Nc1nnc2c(C(F)(F)F)nc3ccccc3n12`, the inhibition was 44%.

In the case of `CC1(C)CC(=O)C=C(NC2CC(C)(C)NC(C)(C)C2)C1`, the inhibition is 65.2% (active).

On to `CC1(C(=O)Nc2cccc(Oc3ccccc3)c2)CCN1Cc1ccccc1Cl` (centres undefined), for which the inhibition is 1.11%.

For `O=C(NCc1cccnc1)Nc1ccccc1F`, the inhibition was 20.3%.

`COc1ccc(Cc2nnc(SCC(=O)Nc3ccc(C)c(C)c3)o2)cc1OC`: the inhibition is 3.15%.

In the case of `O=C(COc1ccccc1Cl)Nc1ccccc1C(=O)NC1CC1`, the inhibition is -13.2%.

Turning to `COc1ccc(NC(=O)c2cn(-c3ccccc3)nc2SC)cc1`, the inhibition was -9.63%.

Regarding `Cc1cccc(C)c1Cn1c(C)c(C(=O)NCc2cccc(Cl)c2)sc1=O`, the inhibition is -0.663%.

Take `CC(C)=CCc1c(O)c(CC=C(C)C)c2occ(-c3ccc(O)cc3)c(=O)c2c1O`: the inhibition is 6.99%.

Take `Cc1ccc(C(=O)N/C(=C\c2ccc(F)cc2)C(=O)NCCN2CCOCC2)cc1`: the inhibition is 4.18%.

For `CC1(C(=O)NCC2CCOCC2)Cc2c(-c3cccc(C(N)=O)c3)ccnc2O1` (centres undefined), the inhibition is -1.25%.

Regarding `NC(Cc1ccc(F)cc1)c1csc(Nc2nncc3ccccc23)n1` (centres undefined), the inhibition is -17.9%.

As to `Cc1ccc(S(=O)(=O)N2C[C@H]3n4c(=O)ccc(=O)n4C[C@H](OC(=O)NC4CCCC4)[C@@]3(O)C2)cc1`, the inhibition was -13.2%.

With `COc1ccc(C(C#N)=C2C=CC(=NO)c3ccccc32)cc1`, the inhibition is 24.3%.

On to `CCc1nc2ccc(C(=O)Nc3cc(-c4ccccc4)ccc3OC)cn2c1N(CC)CC(=O)N(C)C`, for which the inhibition is -11.6%.

With `COc1cccc(CNC(=O)c2nnn(CC(=O)Nc3cc(C)ccc3C)c2N)c1`, the inhibition was 9.65%.

On to `COc1ccccc1N1CCN(Cc2ccc(OC)c3ccccc23)CC1`, for which the inhibition is 112% (active).

On to `COc1ccc(-c2nc3cnccn3c2NC2CCCCC2)cc1-c1cccc(Cl)c1`, for which the inhibition is 51.8% (active).

As for `CCOCC(=O)Nc1cc(OC)c(Cl)cc1OC`, the inhibition was -3.02%.

Take `Cc1ccc(O)c(CNc2nc3ccccc3[nH]2)c1`: the inhibition was -2.01%.

`Cc1cc(C)c2c(-c3ccc(F)cc3)c(C#N)c(=O)n(C)c2n1`: the inhibition is 54.6% (active).

For the compound `COc1cc(OC)cc(C(=O)N[C@H](C(=O)Nc2nc3ccccc3[nH]2)C(C)C)c1`, the inhibition was 116% (active).

As to `CC[C@@H]1Cc2cc(O)ccc2C2=C1c1ccc(O)cc1C[C@H]2CC`, the inhibition is 85.1% (active).

Consider `O=C(Nc1ccc2oc(-c3ccc4ccccc4c3)nc2c1)c1cccs1`, for which the inhibition is 52.2% (active).

With `COc1ccccc1C(C)NC(=O)Cc1ccsc1` (centres undefined), the inhibition was 98.8% (active).

With `C[C@@H]1CN([C@@H](C)CO)S(=O)(=O)c2ccc(C#Cc3cccc(F)c3)cc2O[C@H]1CN(C)S(=O)(=O)c1cn(C)cn1`, the inhibition is -26.5%.

For `COc1ccccc1C1C2=C(COC2=O)Nc2cc3c(cc21)OCO3` (centres undefined), the inhibition was 89.1% (active).

In the case of `Cc1ccc(C)c(S(=O)(=O)Nc2cccc(-n3cnnn3)c2)c1`, the inhibition was 69.3% (active).

Turning to `O=c1[nH]c2ccccc2n1C1CCN(CCOc2ccccc2)CC1`, the inhibition was -4.07%.

Regarding `Cc1ccccc1C1=NC(C(F)(F)F)(C(F)(F)F)c2c(n(-c3ccc(F)cc3)c(=O)[nH]c2=O)N1`, the inhibition was -7.19%.

In the case of `CCOC(=O)c1nc(Nc2ccc(C(=O)OC)cc2)c2ccccc2n1`, the inhibition is 99.4% (active).

Consider `O=C(OC12CC3CC(CC(C3)C1)C2)c1ccc(NCc2cc(O)ccc2O)cc1`, for which the inhibition was 8.83%.

For the compound `COC(=O)c1ccc(NCC(=O)c2ccccc2)cc1`, the inhibition is 3.71%.
